This passage reports binding signal results from PMC7819943, “Rice protein-binding microarrays: a tool to detect cis-acting elements near promoter regions in rice”.

The full ranking holds about 68,000 sequences; the median of “fluorescence intensity (a.u.)” is about 9,100, and the highest 2% start at about 16,000. What follows is part of a selection rich in the highest values, with near analogues and random picks from the rest.

OsWRKY34, sequence (Q0JBA9 entry or part of it): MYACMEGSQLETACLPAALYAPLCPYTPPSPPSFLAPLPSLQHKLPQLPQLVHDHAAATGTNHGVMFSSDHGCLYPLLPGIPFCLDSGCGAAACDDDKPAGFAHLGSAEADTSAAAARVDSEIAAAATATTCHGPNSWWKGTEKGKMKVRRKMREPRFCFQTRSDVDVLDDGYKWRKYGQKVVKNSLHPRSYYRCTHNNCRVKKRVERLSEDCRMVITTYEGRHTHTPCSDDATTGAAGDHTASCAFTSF

The assay has as its target OsWRKY34 (Oryza sativa, UniProt Q0JBA9 1-250). The experiment in a line: protein-binding microarray (RPBM); PBS, 2% BSA, 51.3 ng/ul salmon testes DNA, 50 uM zinc acetate, 200 nM TF, 25 C, 1 h; high values mean tight binding. Particulars: protein: recombinant; tags: N-terminal polyhistidine and DsRed monomer fusion (pET32a); label: CyDye5-dUTP incorporated in the synthesized complementary strand; 3' TTTTT single-stranded linker to array surface; dsDNA, one strand shown. The method in brief: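 Using Ni–NTA, transcription factors fused N-terminally to polyhistidine and DsRed were purified after expression in E. coli BL21-CodonPlus. These were incubated at 200 nM with a blocked, double-stranded custom Agilent array for 1 h at 25 °C in a buffer containing 50 µM zinc acetate, and the array was washed. The binding signal is per-feature fluorescence intensity (arbitrary units) on an Axon 4000B scanner.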
In the case of “TTTGTCACGCGAATACTGTATTGTAGGGTGGGGTTCACTGCGGAGTCACCTAGTGCAG”, the binding signal is 12100 fluorescence intensity (a.u.). Under “TACTGCCGTCGCCGTCGCCCCACGTTTCCTTCTCCAGTTTCGGAGTCACCTAGTGCAG” stands 8300 fluorescence intensity (a.u.); under “GGTGCGGCGGTGGGCGGCATGGAGATGGGGAGAGGAGGCGCGGAGTCACCTAGTGCAG”, 10600 fluorescence intensity (a.u.); under “TCTTTTACACTTCATTTATTTTTTCATGCACCAAGGCTTACGGAGTCACCTAGTGCAG”, 9810 fluorescence intensity (a.u.). “TACTCCTTATATTCCTTCATTTTTCAGCCTCGATCAGCTCCGGAGTCACCTAGTGCAG”: the binding signal is 8130 fluorescence intensity (a.u.). In the case of “GCATGTGTTCGTTATGTGTGGTTGGAGATTTTCTCCCACACGGAGTCACCTAGTGCAG” it was 8470 fluorescence intensity (a.u.); in that of “GCCACAGCTCTTGATTTCTCGCTGGATCCTGGTTTTCACCCGGAGTCACCTAGTGCAG”, 8430 fluorescence intensity (a.u.); in that of “TCTGCCTTGAAGTGGTACCGTGGGTGGGAGGGTAGTTATGCGGAGTCACCTAGTGCAG”, 11500 fluorescence intensity (a.u.).

As for “TTTTTAATAGATGACGCCGTTGACTTTTTCTCACATGTTTCGGAGTCACCTAGTGCAG”, the binding signal was 34300 fluorescence intensity (a.u.). In the case of “CTAAATGTTTGACGCCGTTGACTTTTTAAATATGTTTGACCGGAGTCACCTAGTGCAG” it was 32300 fluorescence intensity (a.u.). “GTTCTCGTCGTTCGTGTTCTTCTGCTTCGGTTTCGTGGTGCGGAGTCACCTAGTGCAG”: the binding signal is 11900 fluorescence intensity (a.u.).

Regarding “CTGATTCGAACGCAGCCATAGTCACTCTTTCACTCTCACTCGGAGTCACCTAGTGCAG”, the binding signal is 11000 fluorescence intensity (a.u.). In the case of “ACACTCTGCTGCATCTCTTATCCCTTCATCTCGGTCTTAACGGAGTCACCTAGTGCAG”, the binding signal is 16600 fluorescence intensity (a.u.). For the sequence “AGTGACCCTTATCTCTTCACCTATCTCTCTCCCTTCCCCTCGGAGTCACCTAGTGCAG”, the binding signal is 9580 fluorescence intensity (a.u.). Turning to “TATCCGGTTTTCTGGTTGAGGGGTATGAATTAGATTCGACCGGAGTCACCTAGTGCAG”, the binding signal was 10200 fluorescence intensity (a.u.).

On to “TGCTTAGTTGCCCTACAACCTTTTTACAGGCTATATTTATCGGAGTCACCTAGTGCAG”, for which the binding signal was 8110 fluorescence intensity (a.u.). Under “TGTTCTTTTTTTTTACACGCGTTTTTTTTACATTGTCGTTCGGAGTCACCTAGTGCAG” stands 18400 fluorescence intensity (a.u.); under “ATACACACTTCAGTCACTCGGTAGGCCACTCCGTACGGCACGGAGTCACCTAGTGCAG”, 8510 fluorescence intensity (a.u.); under “CTCTCTTTCTCTTCCATTTCTTGAAACTTGTATGGAGGTTCGGAGTCACCTAGTGCAG”, 9410 fluorescence intensity (a.u.).

Regarding “CCGTTTCCCGCCGCTGTCTCCCGCCGGAGCCGCCCCTGCTCGGAGTCACCTAGTGCAG”, the binding signal is 9030 fluorescence intensity (a.u.).

For “TATTGGTTTTTGTTTCTGGTGCCACGTCTGCGGCCAAAAACGGAGTCACCTAGTGCAG”, the binding signal was 9220 fluorescence intensity (a.u.). Under “CCCTGGCAAATGTTCTTTCTCCTCTATTTTCCATCTCCAACGGAGTCACCTAGTGCAG” stands 9120 fluorescence intensity (a.u.); under “ATTCCTTGTTGGTAACTGTACCCAGGGGCGGGTCCAACGTCGGAGTCACCTAGTGCAG”, 8270 fluorescence intensity (a.u.); under “GTTTGCATGTTAAGCTTTAGGATTTGGTGGGTTATAATTTCGGAGTCACCTAGTGCAG”, 10800 fluorescence intensity (a.u.). In the case of “ACTCCATTTACGGGCAACTCTTGCTTGCGCAACGGGCCTTCGGAGTCACCTAGTGCAG” it was 8790 fluorescence intensity (a.u.); in that of “GCAAAAGCCAAACTGAATTCCCGACGCGTGCGCGCGCGCACGGAGTCACCTAGTGCAG”, 8180 fluorescence intensity (a.u.); in that of “GGGTTTTTTTTTTTTTTGCTGCTTTGCTTAGCACTTTTTTCGGAGTCACCTAGTGCAG”, 8340 fluorescence intensity (a.u.). “TTCTCCATTTTTTCATGGTTGACTCTAATCTTCATGACTACGGAGTCACCTAGTGCAG”: the binding signal is 8280 fluorescence intensity (a.u.). On to “ACACCGTTGACTTTTCGACTAACGTTTGACCATTTGTTTTCGGAGTCACCTAGTGCAG”, for which the binding signal was 49300 fluorescence intensity (a.u.).

In the case of “CCCCAAAATTTTTCACCATGTCACATCAAACGTTTGAACACGGAGTCACCTAGTGCAG”, the binding signal is 8490 fluorescence intensity (a.u.). In the case of “GAGTTCGGCCTTTCCGGTTTCCGGTTGTGTTGTGAGGAGTCGGAGTCACCTAGTGCAG” it was 10600 fluorescence intensity (a.u.). In the case of “GTTTCCATTTATCTGTTCGCAGTCAGTTCCAAGAAGTACCCGGAGTCACCTAGTGCAG” it was 8340 fluorescence intensity (a.u.); in that of “AAACTGCACTACTTTATCTTGGTTGTCTTTAGCATAAGAACGGAGTCACCTAGTGCAG”, 12100 fluorescence intensity (a.u.). Regarding “TCAAACACGTACTAAAAAGTCAACGGTGTCAAACATTTTGCGGAGTCACCTAGTGCAG”, the binding signal is 15600 fluorescence intensity (a.u.).

Regarding “GCCGACTCTTACTCCTCCGCCCACTCACCACGCGCGCTGCCGGAGTCACCTAGTGCAG”, the binding signal is 11000 fluorescence intensity (a.u.).

In the case of “GGTGACGGCGGCTGTCTTCTTCGTAGGGTGCGGGGTGGCTCGGAGTCACCTAGTGCAG”, the binding signal is 8880 fluorescence intensity (a.u.). As for “AATATATGACGCCGTTAACTTTTCGAACAACATTTGACTACGGAGTCACCTAGTGCAG”, the binding signal was 9760 fluorescence intensity (a.u.). “GGGAGTAGTATTGATTTGACCATCGTTGACCAAGAATAAGCGGAGTCACCTAGTGCAG”: the binding signal was 17400 fluorescence intensity (a.u.). “ATCTCCCGCGGTTTCGATTTGGGTTTATTTGGGCGGTGGGCGGAGTCACCTAGTGCAG”: the binding signal was 18800 fluorescence intensity (a.u.).

“ACTCCATCAATTTTTCATTATGTCTGTGTTTGTCCTGACTCGGAGTCACCTAGTGCAG”: the binding signal was 14900 fluorescence intensity (a.u.). As to “GTCATCCTCTCCATCCCCTCGTCGTCGTCCGCTCGCCTCTCGGAGTCACCTAGTGCAG”, the binding signal is 8250 fluorescence intensity (a.u.). With “GTCGGGTTCGGGTACTGTTGATGCTGATCGAGATGGTCCTCGGAGTCACCTAGTGCAG”, the binding signal is 8650 fluorescence intensity (a.u.).
